# Experiments:
# Assay in all cases: DAPPL (digital affinity profiling via proximity ligation, sequencing); 10 mM Tris-HCl pH 7.5, 50 mM NaCl, 1 mM DTT, 4% glycerol, room temperature, 30 min; GST-TFs on glutathione beads, 16-mer random dsDNA library, 0.1% formaldehyde crosslink after washing; high values mean tight binding
# Conditions in all cases: protein: recombinant; tags: N-terminal GST; dsDNA, one strand shown
# [1] = target: T1, FEV (Homo sapiens, UniProt Q99581 1-238)
# T1 sequence: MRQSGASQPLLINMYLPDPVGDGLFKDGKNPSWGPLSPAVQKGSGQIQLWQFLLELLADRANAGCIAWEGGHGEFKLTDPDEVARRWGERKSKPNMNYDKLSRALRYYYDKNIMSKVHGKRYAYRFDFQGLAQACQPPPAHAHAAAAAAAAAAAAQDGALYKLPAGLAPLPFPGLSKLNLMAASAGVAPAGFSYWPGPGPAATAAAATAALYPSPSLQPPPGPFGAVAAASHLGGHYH
# Method in brief: (§1)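 Yeast served to express human transcription factors as GST fusions, which were then captured on glutathione beads and labelled with DNA barcodes. Pooled with a tag-only sample, they were incubated with 200 nmole of a 16-mer random double-stranded DNA library for 30 min at room temperature in Tris/NaCl/DTT/glycerol buffer, washed, crosslinked with 0.1% formaldehyde, ligated by proximity, amplified by PCR and sequenced. Dividing each hexamer's read frequency for a factor by its frequency for the tag-only sample gives the binding signal.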
# [2] = target: ETV5 (Homo sapiens, UniProt P41161 1-510)
# ETV5, sequence (P41161 whole entry): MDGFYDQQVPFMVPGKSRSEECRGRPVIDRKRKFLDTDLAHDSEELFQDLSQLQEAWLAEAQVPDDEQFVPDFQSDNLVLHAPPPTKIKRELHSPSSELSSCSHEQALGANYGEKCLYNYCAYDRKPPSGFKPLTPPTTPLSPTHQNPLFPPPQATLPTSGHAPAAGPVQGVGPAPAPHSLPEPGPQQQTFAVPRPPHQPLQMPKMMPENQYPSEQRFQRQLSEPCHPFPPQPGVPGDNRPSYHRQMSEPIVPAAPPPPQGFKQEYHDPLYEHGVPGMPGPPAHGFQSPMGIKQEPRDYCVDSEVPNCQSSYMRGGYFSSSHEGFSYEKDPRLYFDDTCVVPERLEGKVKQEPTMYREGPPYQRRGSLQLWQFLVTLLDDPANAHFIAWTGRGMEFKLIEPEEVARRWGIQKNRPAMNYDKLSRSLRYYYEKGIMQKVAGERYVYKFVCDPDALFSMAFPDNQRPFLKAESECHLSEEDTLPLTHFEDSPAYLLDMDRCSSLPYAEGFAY
# Method in brief: as §1
# [3] = target: T2, SPIC (Homo sapiens, UniProt Q8N5J4 1-248)
# T2 sequence: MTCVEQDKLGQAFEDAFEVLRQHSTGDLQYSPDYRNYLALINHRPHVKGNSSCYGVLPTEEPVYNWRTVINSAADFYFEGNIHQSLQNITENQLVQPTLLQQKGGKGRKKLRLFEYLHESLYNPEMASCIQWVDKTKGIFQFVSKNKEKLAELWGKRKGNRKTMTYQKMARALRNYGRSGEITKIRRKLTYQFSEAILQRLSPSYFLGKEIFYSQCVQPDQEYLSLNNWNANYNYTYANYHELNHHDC
# Method in brief: as §1
# [4] = target: ELF4 (Homo sapiens, UniProt Q99607 1-663)
# ELF4, sequence (Q99607 whole entry): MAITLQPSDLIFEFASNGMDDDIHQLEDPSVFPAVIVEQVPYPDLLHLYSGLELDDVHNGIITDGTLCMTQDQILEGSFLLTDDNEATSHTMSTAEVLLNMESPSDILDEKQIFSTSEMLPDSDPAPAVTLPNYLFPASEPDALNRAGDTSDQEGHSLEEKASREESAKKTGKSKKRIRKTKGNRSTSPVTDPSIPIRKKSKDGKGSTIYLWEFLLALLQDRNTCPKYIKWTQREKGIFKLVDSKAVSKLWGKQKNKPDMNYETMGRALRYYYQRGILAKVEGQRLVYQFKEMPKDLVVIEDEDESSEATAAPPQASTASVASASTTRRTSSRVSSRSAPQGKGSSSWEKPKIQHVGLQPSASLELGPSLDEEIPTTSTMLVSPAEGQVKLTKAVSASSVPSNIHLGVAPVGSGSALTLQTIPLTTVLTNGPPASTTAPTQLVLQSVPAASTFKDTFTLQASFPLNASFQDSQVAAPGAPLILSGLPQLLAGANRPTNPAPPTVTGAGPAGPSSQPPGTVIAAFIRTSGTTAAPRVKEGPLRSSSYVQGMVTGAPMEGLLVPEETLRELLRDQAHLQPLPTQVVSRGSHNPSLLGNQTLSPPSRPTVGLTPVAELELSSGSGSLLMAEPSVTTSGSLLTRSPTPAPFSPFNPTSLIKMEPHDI
# Method in brief: as §1
# [5] = target: T3, ELK4 (Homo sapiens, UniProt P28324-2 1-405)
# T3 sequence: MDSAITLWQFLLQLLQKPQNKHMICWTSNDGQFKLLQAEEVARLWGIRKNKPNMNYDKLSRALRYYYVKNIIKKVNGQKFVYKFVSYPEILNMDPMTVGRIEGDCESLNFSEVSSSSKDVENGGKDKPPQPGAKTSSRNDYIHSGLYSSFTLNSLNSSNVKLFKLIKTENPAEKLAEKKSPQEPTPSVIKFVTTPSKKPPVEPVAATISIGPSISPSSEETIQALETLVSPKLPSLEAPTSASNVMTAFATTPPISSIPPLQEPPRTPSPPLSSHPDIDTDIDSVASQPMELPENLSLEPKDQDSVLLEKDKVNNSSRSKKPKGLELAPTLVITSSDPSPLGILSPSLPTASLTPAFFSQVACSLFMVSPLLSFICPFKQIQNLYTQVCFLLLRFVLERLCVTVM
# Method in brief: as §1
# [6] = target: T4, ETV2 (Homo sapiens, UniProt O00321 1-342)
# T4 sequence: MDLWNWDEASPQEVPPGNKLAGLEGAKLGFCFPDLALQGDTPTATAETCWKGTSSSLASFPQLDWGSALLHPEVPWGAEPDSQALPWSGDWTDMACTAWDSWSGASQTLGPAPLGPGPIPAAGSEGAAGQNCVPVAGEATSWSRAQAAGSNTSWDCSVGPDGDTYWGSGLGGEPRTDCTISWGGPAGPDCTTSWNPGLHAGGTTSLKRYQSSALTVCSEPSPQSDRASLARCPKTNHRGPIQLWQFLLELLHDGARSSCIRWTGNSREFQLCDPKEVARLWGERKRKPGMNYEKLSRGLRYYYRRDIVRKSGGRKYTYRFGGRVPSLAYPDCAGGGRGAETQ
# Method in brief: as §1
# [7] = target: T5, ELF3 (Homo sapiens, UniProt P78545 1-371)
# T5 sequence: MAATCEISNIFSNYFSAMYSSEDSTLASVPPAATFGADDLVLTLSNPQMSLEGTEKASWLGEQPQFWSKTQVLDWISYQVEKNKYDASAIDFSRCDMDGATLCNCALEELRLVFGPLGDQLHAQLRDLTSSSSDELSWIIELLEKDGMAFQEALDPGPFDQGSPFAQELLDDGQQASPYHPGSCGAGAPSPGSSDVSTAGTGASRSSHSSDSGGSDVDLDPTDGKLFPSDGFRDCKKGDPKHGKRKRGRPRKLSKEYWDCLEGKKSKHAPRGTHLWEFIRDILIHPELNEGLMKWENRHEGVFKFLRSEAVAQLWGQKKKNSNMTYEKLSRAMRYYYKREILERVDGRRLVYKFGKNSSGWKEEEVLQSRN
# Method in brief: as §1
# [8] = target: ETV1 (Homo sapiens, UniProt P50549 1-477)
# ETV1, sequence (P50549 whole entry): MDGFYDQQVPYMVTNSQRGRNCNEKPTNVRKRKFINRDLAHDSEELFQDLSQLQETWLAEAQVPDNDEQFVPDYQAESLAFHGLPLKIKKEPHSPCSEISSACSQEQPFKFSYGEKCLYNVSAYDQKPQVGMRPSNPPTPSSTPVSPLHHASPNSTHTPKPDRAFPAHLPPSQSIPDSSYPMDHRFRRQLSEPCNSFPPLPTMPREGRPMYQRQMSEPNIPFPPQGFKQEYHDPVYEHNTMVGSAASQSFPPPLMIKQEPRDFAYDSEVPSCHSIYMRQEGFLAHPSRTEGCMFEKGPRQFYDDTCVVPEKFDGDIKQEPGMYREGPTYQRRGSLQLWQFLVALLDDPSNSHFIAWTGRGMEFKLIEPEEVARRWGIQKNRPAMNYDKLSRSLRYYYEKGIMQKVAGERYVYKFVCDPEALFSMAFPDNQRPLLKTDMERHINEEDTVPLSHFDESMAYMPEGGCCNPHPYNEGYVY
# Method in brief: as §1
# [9] = target: T6, ERF (Homo sapiens, UniProt P50548 1-548)
# T6 sequence: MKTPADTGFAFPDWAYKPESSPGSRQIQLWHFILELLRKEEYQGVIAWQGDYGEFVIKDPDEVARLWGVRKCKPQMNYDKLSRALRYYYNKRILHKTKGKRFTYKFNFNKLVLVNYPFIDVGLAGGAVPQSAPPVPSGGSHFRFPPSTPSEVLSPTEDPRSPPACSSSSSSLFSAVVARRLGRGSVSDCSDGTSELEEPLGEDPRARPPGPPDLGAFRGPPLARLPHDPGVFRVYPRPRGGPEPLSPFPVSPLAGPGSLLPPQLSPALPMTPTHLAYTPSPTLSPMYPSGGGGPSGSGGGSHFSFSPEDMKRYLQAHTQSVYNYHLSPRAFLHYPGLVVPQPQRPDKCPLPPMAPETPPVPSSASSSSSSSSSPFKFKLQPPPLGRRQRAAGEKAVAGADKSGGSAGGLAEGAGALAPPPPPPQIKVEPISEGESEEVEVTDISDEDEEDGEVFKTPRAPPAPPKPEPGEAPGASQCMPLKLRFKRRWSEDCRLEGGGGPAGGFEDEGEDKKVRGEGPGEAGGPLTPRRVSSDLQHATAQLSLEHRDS
# Method in brief: as §1
# [10] = target: T7, ETV3L (Homo sapiens, UniProt Q6ZN32 1-361)
# T7 sequence: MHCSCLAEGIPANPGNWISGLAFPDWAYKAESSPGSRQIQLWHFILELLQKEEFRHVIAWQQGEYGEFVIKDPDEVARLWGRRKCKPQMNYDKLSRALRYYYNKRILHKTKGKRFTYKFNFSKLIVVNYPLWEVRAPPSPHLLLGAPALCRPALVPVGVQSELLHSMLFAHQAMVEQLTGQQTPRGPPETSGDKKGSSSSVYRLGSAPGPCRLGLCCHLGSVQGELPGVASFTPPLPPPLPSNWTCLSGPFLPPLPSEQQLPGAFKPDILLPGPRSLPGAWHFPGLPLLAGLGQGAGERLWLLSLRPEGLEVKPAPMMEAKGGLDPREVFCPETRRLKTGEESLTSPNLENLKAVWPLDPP
# Method in brief: as §1
# [11] = target: T8, ETS2 (Homo sapiens, UniProt P15036 1-469)
# T8 sequence: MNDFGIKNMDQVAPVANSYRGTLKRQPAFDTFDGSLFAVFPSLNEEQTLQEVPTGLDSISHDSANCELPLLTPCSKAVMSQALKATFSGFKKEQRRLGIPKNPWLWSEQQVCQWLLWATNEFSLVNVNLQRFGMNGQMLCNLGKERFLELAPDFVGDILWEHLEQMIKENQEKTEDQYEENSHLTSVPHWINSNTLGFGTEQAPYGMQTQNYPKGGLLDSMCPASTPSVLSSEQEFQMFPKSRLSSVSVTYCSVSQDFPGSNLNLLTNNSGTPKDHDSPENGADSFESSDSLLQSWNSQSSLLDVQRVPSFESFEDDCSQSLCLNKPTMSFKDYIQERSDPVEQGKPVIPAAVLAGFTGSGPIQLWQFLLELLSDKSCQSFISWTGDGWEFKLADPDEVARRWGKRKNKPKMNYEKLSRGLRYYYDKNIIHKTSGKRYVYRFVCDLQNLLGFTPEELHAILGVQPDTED
# Method in brief: as §1
# [12] = target: T9, SPDEF (Homo sapiens, UniProt O95238 1-335)
# T9 sequence: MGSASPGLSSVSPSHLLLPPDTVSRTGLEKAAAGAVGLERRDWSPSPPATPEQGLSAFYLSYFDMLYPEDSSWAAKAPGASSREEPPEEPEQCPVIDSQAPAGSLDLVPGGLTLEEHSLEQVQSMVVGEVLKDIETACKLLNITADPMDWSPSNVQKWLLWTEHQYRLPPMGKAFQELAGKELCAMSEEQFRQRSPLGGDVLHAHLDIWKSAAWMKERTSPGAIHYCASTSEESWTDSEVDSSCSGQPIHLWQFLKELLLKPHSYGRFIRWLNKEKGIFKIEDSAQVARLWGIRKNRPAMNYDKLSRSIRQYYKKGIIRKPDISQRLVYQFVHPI
# Method in brief: as §1
# [13] = target: T10, ETV7 (Homo sapiens, UniProt Q9Y603 1-341)
# T10 sequence: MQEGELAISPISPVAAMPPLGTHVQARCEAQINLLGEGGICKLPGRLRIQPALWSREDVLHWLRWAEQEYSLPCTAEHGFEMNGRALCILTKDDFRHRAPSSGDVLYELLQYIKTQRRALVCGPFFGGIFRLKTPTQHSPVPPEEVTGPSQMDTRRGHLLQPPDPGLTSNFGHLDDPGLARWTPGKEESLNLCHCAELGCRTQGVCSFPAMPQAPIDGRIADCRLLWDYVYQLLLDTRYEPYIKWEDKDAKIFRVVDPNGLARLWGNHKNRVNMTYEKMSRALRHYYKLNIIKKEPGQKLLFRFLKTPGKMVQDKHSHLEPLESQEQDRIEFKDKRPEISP
# Method in brief: as §1
# [14] = target: T11, ELF5 (Homo sapiens, UniProt Q9UKW6-2 1-255)
# T11 sequence: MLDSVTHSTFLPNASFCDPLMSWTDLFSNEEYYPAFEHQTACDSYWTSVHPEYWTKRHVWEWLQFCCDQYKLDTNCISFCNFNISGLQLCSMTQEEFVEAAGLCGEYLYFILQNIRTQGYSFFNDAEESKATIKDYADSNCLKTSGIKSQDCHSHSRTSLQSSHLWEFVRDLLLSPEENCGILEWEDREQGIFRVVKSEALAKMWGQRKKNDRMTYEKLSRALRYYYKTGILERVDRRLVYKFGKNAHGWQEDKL
# Method in brief: as §1
# [15] = target: T12, ETV3 (Homo sapiens, UniProt P41162-2 1-143)
# T12 sequence: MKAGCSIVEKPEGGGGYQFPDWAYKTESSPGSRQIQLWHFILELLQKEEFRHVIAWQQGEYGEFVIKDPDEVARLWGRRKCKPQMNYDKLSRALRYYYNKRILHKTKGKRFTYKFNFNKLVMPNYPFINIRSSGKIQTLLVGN
# Method in brief: as §1
# [16] = target: ETV6 (Homo sapiens, UniProt P41212 1-452)
# ETV6, sequence (P41212 whole entry): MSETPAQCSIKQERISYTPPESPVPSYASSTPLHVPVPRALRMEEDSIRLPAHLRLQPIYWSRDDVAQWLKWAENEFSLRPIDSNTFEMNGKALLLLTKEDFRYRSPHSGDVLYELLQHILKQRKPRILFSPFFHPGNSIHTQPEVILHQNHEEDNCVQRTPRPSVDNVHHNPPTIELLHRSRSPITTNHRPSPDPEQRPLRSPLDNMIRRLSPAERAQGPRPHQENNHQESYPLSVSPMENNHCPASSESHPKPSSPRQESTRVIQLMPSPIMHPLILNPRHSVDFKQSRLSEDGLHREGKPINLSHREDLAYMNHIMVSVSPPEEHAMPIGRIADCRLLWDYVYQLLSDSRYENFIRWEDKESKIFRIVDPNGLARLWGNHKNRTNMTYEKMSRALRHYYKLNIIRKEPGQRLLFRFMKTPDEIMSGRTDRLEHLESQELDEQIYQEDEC
# Method in brief: as §1
Sequence,binding signal [1],binding signal [2],binding signal [3],binding signal [4],binding signal [5],binding signal [6],binding signal [7],binding signal [8],binding signal [9],binding signal [10],binding signal [11],binding signal [12],binding signal [13],binding signal [14],binding signal [15],binding signal [16]
GCACAA,"1.1 fold enrichment (6-mer frequency, TF over GST control)","1.07 fold enrichment (6-mer frequency, TF over GST control)","1.09 fold enrichment (6-mer frequency, TF over GST control)","1.11 fold enrichment (6-mer frequency, TF over GST control)","1.08 fold enrichment (6-mer frequency, TF over GST control)","1.03 fold enrichment (6-mer frequency, TF over GST control)","1.13 fold enrichment (6-mer frequency, TF over GST control)","1.04 fold enrichment (6-mer frequency, TF over GST control)","1.16 fold enrichment (6-mer frequency, TF over GST control)","1.08 fold enrichment (6-mer frequency, TF over GST control)","1.12 fold enrichment (6-mer frequency, TF over GST control)","1.05 fold enrichment (6-mer frequency, TF over GST control)","1.09 fold enrichment (6-mer frequency, TF over GST control)","1.1 fold enrichment (6-mer frequency, TF over GST control)","1.14 fold enrichment (6-mer frequency, TF over GST control)","1.11 fold enrichment (6-mer frequency, TF over GST control)"
GCGGAA,"1.34 fold enrichment (6-mer frequency, TF over GST control)","1.56 fold enrichment (6-mer frequency, TF over GST control)","1.5 fold enrichment (6-mer frequency, TF over GST control)","1.21 fold enrichment (6-mer frequency, TF over GST control)","1.05 fold enrichment (6-mer frequency, TF over GST control)","1.34 fold enrichment (6-mer frequency, TF over GST control)","1.53 fold enrichment (6-mer frequency, TF over GST control)","1.42 fold enrichment (6-mer frequency, TF over GST control)","1.19 fold enrichment (6-mer frequency, TF over GST control)","1.29 fold enrichment (6-mer frequency, TF over GST control)","1.42 fold enrichment (6-mer frequency, TF over GST control)","1.22 fold enrichment (6-mer frequency, TF over GST control)","1.26 fold enrichment (6-mer frequency, TF over GST control)","1.67 fold enrichment (6-mer frequency, TF over GST control)","1.55 fold enrichment (6-mer frequency, TF over GST control)","1.58 fold enrichment (6-mer frequency, TF over GST control)"
GCACGC,"1.08 fold enrichment (6-mer frequency, TF over GST control)","1.04 fold enrichment (6-mer frequency, TF over GST control)","1.06 fold enrichment (6-mer frequency, TF over GST control)","1.11 fold enrichment (6-mer frequency, TF over GST control)","1.05 fold enrichment (6-mer frequency, TF over GST control)","1.18 fold enrichment (6-mer frequency, TF over GST control)","1.13 fold enrichment (6-mer frequency, TF over GST control)","1.16 fold enrichment (6-mer frequency, TF over GST control)","1.09 fold enrichment (6-mer frequency, TF over GST control)","1.07 fold enrichment (6-mer frequency, TF over GST control)","1 fold enrichment (6-mer frequency, TF over GST control)","1.04 fold enrichment (6-mer frequency, TF over GST control)","1.07 fold enrichment (6-mer frequency, TF over GST control)",–,"1.14 fold enrichment (6-mer frequency, TF over GST control)","1.07 fold enrichment (6-mer frequency, TF over GST control)"

# — PMC7862700, “An all-to-all approach to the identification of sequence-specific readers for epigenetic DNA modifications on cytosine”
